Results filed as inconclusive are left out. Active and inactive are the calls of the source. Unless noted, the call rests on the fitted dose curve; in most records, active means well fitted curve in the direction sought with a large enough effect; inconclusive means small, poorly fitted or top-dose-only effect, or another doubt; inactive means no such curve, though single readings can be large; an effect the other way counts as inactive or inconclusive.

Test [1] is described as follows: Primary qHTS for Huh7 cytotoxicity: counterscreen for inhibitors of MERS-S pseudotyped particle cell entry (AID 1479147; calls by dose curve). As to conditions: outcome: dose series up to 57.1 µM unless noted.
Test [2] in a line: Primary qHTS for inhibitors of MERS-S pseudo-typed particle cell entry (AID 1479149; calls by dose curve; further: nearly all actives have a fitted effect of over 60% in size). In general terms: qHTS replaces the single test concentration by a dilution series.
Test [3] can be described thus: Primary qHTS for Vero E6 cytotoxicity: counterscreen for inhibitors of SARS-S pseudo-typed particle cell entry (AID 1479150; calls by dose curve). Particulars: outcome: dose series up to 57.1 µM unless noted.
A short description of test [4]: A2780 Cisplatin Sensitive Ovarian Cancer Cell Toxicity qHTS against the NCATS CANVASS Library (AID 1347353). Further: nearly all actives have a fitted effect of over 60% in size. The procedure, abridged:
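750 cells/well, 4 h settle; 11-pt cpd titration; 72 h, 37 °C, 5% CO2; ATPLite 10 min RT; luminescence read.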

The nature of test [5]: qHTS for ATAD5 Antagonist screened against the NCATS CANVASS Library (AID 1347370).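 Further: HEK293T cells carrying an ATAD5 luciferase reporter co-treated with 10 µM 5-fluorouridine; nearly all actives have a fitted effect of over 65% in size.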 The gist of the method: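 HEK293T-ATAD5 luc reporter, 2000 cells/well; 5hr attach; cpd + 10 uM 5-FUrd; 16hr 37C, 5% CO2. Readouts: CellTiter-Fluor fluorescence (1hr), then Amplite luciferase luminescence (30min RT).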
A short description of test [6]: qHTS for inhibitors of ER calcium dysfunction: SERCaMP assay screened against the NCATS CANVASS Library (AID 1347393).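 Further: lower secreted reporter signal means inhibitor of ER calcium depletion; nearly all actives have a fitted effect of over 40% in size.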 The procedure, abridged:
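qHTS in SH-SY5Y reporter cells: 16 h compound pretreatment, 4 h thapsigargin, then secreted Gaussia luciferase measured by luminescence.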

Test [7] is described as follows: Redox Reaction Profiling qHTS: Assay Interference Panel against the NCATS CANVASS Library (AID 1347401). The procedure, abridged: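 Quantitative HTS over an 11-point series was run in HEPES pH 7.3 with 50 mM NaCl, 200 uM DTT and 5 uM resazurin. Initial and 15-min resorufin fluorescence readings were taken.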
A short description of test [8]: qHTS for inhibitors of Rabies Virus screened against the NCATS CANVASS Library (AID 1347402; calls by dose curve).
In test [9] the target is N-terminal Xaa-Pro-Lys N-methyltransferase 1 (Homo sapiens) (UniProt Q9BV86). Put plainly: Confirmatory qHTS for Inhibitors of N-terminal methyltransferase 1 (NTMT1): MTaseGlo Assay (AID 1645874). Further: potency means the concentration at half of the fitted maximal effect; nearly all actives have a fitted effect of over 65% in size. Particulars: NTMT1 enzyme, MTase-Glo SAH luminescence. The gist of the method: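 SPKRIA peptide at 1 uM was methylated by 125 nM NTMT1 using 100 uM SAM over 30 min at room temperature, following a 15 min compound preincubation. Product SAH was detected luminescently.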
Chain of N-terminal Xaa-Pro-Lys N-methyltransferase 1 (Homo sapiens) (Q9BV86 whole entry, looked up): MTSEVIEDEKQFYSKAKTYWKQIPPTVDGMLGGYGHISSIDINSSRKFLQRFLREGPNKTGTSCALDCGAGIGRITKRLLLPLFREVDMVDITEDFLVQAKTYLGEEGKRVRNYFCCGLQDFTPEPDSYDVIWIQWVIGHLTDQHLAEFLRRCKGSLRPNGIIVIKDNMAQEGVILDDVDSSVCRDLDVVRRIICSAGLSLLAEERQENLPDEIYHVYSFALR

Test [10] in a line: qHTS assay to identify inhibitors of the type 1 interferon - major histocompatibility complex class I in skeletal muscle: Counter screen cell viability and HiBit confirmation (AID 1347412). Further: nearly all actives have a fitted effect of over 60% in size. As to conditions: iHSKM muscle cells + IFN-b, HiBiT or CellTiter-Glo, 24 h; Potency: HiBiT; Viability, at 45.9 µM (top of the series). The gist of the method:
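Luminescence read-out: Nano-Glo HiBiT lytic signal from C-terminally HiBiT-tagged HLA-B in CRISPR-edited human myoblasts, plus CellTiter Glo ATP as viability counter screen. IFN-beta 4.0 ng/ml; 24 hrs treatment at 37 C, 5% CO2.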

The target of a further test is Furin (Homo sapiens) (UniProt P09958). Put plainly: Furin counterscreen qHTS for Zika virus inhibitors (AID 1347149).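 Further: purified recombinant full-length human furin enzyme at 5 nM; fluorescence gain from furin cutting a BOC-RVRR-AMC peptide substrate over 15 min; top concentration of the series differs between compounds; nearly all actives have a fitted effect of over 70% in size.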 The gist of the method:
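Counterscreen measures cleavage of 2 microM BOC-RVRR-AMC, below its ~15 microM Km, by 5 nM full-length human furin at pH 7.0 after a 15-min compound preincubation. Inhibition derives from the 15-min fluorescence increase at 37C.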

Test [11] has as its system Zika virus NS2B-NS3 protease (linked construct). Put plainly: Confirmatory screen NINDS AMC qHTS for Zika virus inhibitors (AID 1347152).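 Further: AMC fluorescence gain from cleaved Bz-Nle-KRR-AMC substrate over 15 min; top concentration of the series differs between compounds; nearly all actives have a fitted effect of over 70% in size.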 The procedure, abridged:
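Enzyme (1 nM, linked construct) was preincubated with compound for 15 minutes at room temperature in 10 mM Tris-HCl pH 8.0 with 0.01% Tween 20. Bz-Nle-Lys-Arg-Arg-AMC was then added to 10 microM, and AMC fluorescence was recorded immediately and after 15 minutes.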

Test [12] relates to Zika virus NS2B-NS3 protease (unlinked complex). Put plainly: Confirmatory screen GU AMC qHTS for Zika virus inhibitors (AID 1347153). Further: nearly all actives have a fitted effect of over 70% in size. The gist of the method: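 Noncovalent NS2B hydrophilic domain/NS3 protease complex (25 nM) in 10 mM Tris-HCl pH 8.0, 0.01% Tween 20 was preincubated 15 min at room temperature with compounds. Then 10 µM AMC substrate (Km 18.3 µM) was added; fluorescence was read over 15 min and fitted to a 4-parameter Hill equation.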

A short description of test [13]: Confirmatory screen GU Rhodamine qHTS for Zika virus inhibitors qHTS (AID 1347157). Further: potency means the concentration at half of the fitted maximal effect; nearly all actives have a fitted effect of over 70% in size. The gist of the method: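 Enzyme 25 nM in Tris-HCl pH 8.0 + 0.01% Tween 20; compounds up to 114 microM, 15 min RT dark; + Rhod110 substrate 1.5 microM; read t0 and 15 min; delta fluorescence → % inhibition → 4-parameter Hill fit.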
The nature of test [14]: Confirmatory screen NINDS Rhodamine qHTS for Zika virus inhibitors (AID 1347161). Further: potency means the concentration at half of the fitted maximal effect; nearly all actives have a fitted effect of over 60% in size. The gist of the method: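 Rhodamine110-peptide cleavage (1.5 µM substrate) by 25 nM linked NS2B-NS3 enzyme at pH 8.0 (Tris, Tween 20), after 15 min RT preincubation with compounds; 15-min fluorescence change normalized to controls and Hill-fitted.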
A short description of test [15]: Vero cells viability qHTS for Zika virus inhibitors (AID 1347167). The procedure, abridged:
(§1)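 To flag cytotoxic protease inhibitors, viability is measured by ATP-dependent luminescence (CellTiter Glo) after cells attached overnight receive compound for 24 to 48 hours in DMEM with 4% FBS.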

A short description of test [16]: HepG2 cells viability qHTS for Zika virus inhibitors (AID 1347168). The procedure, abridged: as §1
Test [17] is described as follows: G06 Cancer Cell Toxicity qHTS against the NCATS CANVASS Library (AID 1347368). The procedure, abridged:
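ATP luminescence (CellTiterGlo) readout of cytotoxicity. Canine G06 glioma cells, 500/well, 72 hr incubation at 37C with compounds; bortezomib titration served as control.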

A short description of test [18]: Confirmatory qHTS to identify inhibitors of SARS-CoV-2 cell entry (AID 1645844; calls by dose curve; further: potency means the concentration at half of the fitted maximal effect; nearly all actives have a fitted effect of over 45% in size). The procedure, abridged: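 Using stable human ACE2 Expi293F cells, compounds preincubated 1 hr before spike pseudoparticle infection; luciferase signal after 48 hr at 37C, 5% CO2, normalised to spike PP and no-fusion-protein PP wells.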
Test [19] has as its target Bile acid receptor (Homo sapiens) (UniProt Q96RI1). Description: qHTS assay for small molecule agonists of farnesoid X receptor signaling (AID 588527; calls by dose curve; further: potency means the concentration at half of the fitted maximal effect). As to conditions: HEK293T FXR-UAS-bla, beta-lactamase ratio, 16 h; activation: active compounds read high. The procedure, abridged:
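FXR-UAS-bla HEK293T, 10% dialyzed FBS; cpds up to 92 uM titration, 16 h 37 C; CCF4 dye 2 h RT; fluorescence. Normalized to chenodeoxycholic acid 100 uM (100%) and DMSO (0%); Hill fit gives EC50, efficacy.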

Chain of Bile acid receptor (Homo sapiens) (Q96RI1 whole entry, looked up): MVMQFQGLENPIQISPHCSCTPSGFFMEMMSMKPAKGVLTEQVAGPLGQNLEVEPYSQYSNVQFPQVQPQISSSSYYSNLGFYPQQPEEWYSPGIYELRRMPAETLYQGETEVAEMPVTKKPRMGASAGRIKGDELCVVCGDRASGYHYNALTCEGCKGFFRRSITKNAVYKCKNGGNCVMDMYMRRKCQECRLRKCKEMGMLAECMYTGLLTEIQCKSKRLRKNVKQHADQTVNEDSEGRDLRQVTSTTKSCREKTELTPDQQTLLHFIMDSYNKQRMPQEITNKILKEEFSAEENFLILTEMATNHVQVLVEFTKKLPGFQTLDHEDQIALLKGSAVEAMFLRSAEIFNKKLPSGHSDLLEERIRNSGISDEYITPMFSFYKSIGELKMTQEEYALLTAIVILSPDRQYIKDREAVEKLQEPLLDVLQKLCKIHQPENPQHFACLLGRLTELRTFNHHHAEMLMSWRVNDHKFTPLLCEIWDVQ
Chain of Furin (Homo sapiens) (P09958 whole entry, looked up): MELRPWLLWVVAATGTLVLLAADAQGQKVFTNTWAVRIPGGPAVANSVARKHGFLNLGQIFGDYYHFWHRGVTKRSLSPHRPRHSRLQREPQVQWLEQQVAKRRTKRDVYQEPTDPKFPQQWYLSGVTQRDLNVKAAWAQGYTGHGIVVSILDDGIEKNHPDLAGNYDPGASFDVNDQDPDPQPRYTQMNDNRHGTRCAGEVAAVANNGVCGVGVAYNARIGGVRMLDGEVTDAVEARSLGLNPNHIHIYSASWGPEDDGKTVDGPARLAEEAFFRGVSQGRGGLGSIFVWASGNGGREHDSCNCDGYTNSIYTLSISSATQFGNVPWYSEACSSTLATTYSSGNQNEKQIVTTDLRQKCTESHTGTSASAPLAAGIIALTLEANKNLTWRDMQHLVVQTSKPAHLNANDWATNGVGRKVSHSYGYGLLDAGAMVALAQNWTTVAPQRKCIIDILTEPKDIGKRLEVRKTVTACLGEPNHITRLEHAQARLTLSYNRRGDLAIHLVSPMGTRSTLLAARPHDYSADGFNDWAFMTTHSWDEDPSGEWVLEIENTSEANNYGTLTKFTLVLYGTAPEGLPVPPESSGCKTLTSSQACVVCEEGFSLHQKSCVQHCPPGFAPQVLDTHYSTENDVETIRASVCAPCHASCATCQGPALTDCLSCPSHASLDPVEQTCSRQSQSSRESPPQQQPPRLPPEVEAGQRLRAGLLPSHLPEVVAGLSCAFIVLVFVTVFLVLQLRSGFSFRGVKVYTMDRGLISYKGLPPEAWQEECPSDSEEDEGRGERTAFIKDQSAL

In the case of `CN1CCC2=C(C1)c1ccccc1Cc1ccccc12`, the outcome in [1] and in [3] was inactive. Also, the Potency entry in [2] was “inactive”.

Turning to `C/C=C1/CN2CC[C@]34C(=Nc5ccccc53)[C@@H]2C[C@@H]1[C@H]4C(=O)OC`, the Potency result in test [4], in [5], in test [6] and in [7] was “inactive” each time. In addition, the result in test [8] was inactive.

Regarding `C[C@H]1CCC[C@H](O)CCC/C=C/c2cc(O)cc(O)c2C(=O)O1`, in test [9], the Potency is 1 µM (active).

In the case of `C[C@H](Nc1ncnc2nc[nH]c12)c1nc2ccc(F)cc2c(=O)n1-c1ccccc1`, the Potency entry in test [10] was “inactive”.

Turning to `CC/C=C/C=C/C1(C)OC(OC)=C(C(=O)C2C(C)C(=O)c3cc(OC)c(O)c(O)c3C2(C)O)C1=O` (stereo not drawn), the Potency entry (with Furin (Homo sapiens); in [11]; in test [12]; in [15]; in test [16]) was “inactive” each time. The Potency in [13] is 9.61 µM (active); in test [14], 6.81 µM (active).

For `CN1C(=O)[C@]23CC4C(C)(C)[C@@]5(C[C@@]41CN2CC[C@@]3(C)O)C(=O)Nc1c5ccc2c1OC=CC(C)(C)O2` (stereo partly drawn), in [17], the Potency is 7.43 µM (active). Moreover, the Potency result in test [7] is “inactive”. In [8], the call was inactive.

As to `C/C(=C\c1csc(C)n1)[C@@H]1C[C@@H]2O[C@@H]2CCC[C@H](C)[C@H](O)[C@@H](C)C(=O)C(C)(C)[C@@H](O)CC(=O)O1`, the Potency in [18] is 0.121 µM (active).

Turning to `Cc1sc2c(c1C)C(c1ccc(Cl)cc1)=N[C@@H](CC(=O)Nc1ccc(O)cc1)c1nnc(C)n1-2`, the Potency result in test [10] was “inactive”.

`C[C@@H]1Cc2c(Cl)cc(C(=O)N[C@@H](Cc3ccccc3)C(=O)O)c(O)c2C(=O)O1`: the Potency in [19] is 44.7 µM (active).

Source of the values: PubChem BioAssay (NCATS).
